Source: PubChem BioAssay
Sampled rows, rich in hits. Any-hit rate of the full collection: about 12%.
BAZ2B block = qHTS Assay for Inhibitors of BAZ2B; AlphaScreen BAZ2B-H3K14Ac peptide displacement; AID 504333, 2011; Potency, µM (series often up to 114 µM), for inactives: at the top dose activity change, negative = inhibition, most hits filed as inhibitors; 360,000 compounds, 4.4% hits; Bromodomain adjacent to zinc finger domain protein 2B (Homo sapiens), Q9UIF8; also: % is scaled to controls: 0 for no effect and ±100 for the full control effect; nearly all actives have a fitted effect of over 60% in size
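AlphaScreen displacement: compounds (up to 110uM) incubated 30 min at room temperature with a preformed 50 nM BAZ2B/50 nM biotinylated H3K14Ac peptide complex in PBS pH 7.4 with Tween-20. Donor and acceptor beads at 10 ug/mL final added, 20 min light-protected before reading.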
G9a inh = qHTS Assay for Inhibitors of Histone Lysine Methyltransferase G9a; Histone-lysine N-methyltransferase EHMT2 (Homo sapiens), Q96KQ7; G9a H3K9 monomethylation, AlphaScreen, 2 h; Potency, µM (doses to about 102 µM), for inactives: at the highest dose activity, negative = inhibition, hits mostly inhibitors; 350,000 compounds, 8.8% hits; also: % is scaled to controls: 0 for no effect and ±100 for the full control effect; nearly all actives have a fitted effect of over 75% in size
Target sequence (Q96KQ7 913-1193 limits assumed): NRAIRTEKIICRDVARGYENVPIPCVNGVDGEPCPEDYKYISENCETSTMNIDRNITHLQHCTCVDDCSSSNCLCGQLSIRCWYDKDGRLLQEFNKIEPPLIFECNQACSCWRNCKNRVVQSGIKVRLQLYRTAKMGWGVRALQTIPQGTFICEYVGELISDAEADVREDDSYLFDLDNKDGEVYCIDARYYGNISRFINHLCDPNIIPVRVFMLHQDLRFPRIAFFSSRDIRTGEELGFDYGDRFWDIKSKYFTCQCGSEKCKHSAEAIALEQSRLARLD
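Step 1: enzyme (final 20 nM) with compound, 15 min RT. Step 2: substrate peptide 500 nM and SAM 20 uM, 2 h RT. Step 3: anti-H3K9me1 antibody and AlphaScreen beads, 10 min, then plate read.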
JMJD2A Tudor = qHTS Assay for Inhibitors of JMJD2A-Tudor Domain; Lysine-specific demethylase 4A (Homo sapiens), O75164; AlphaScreen JMJD2A-Tudor / H3K4me3 peptide binding; Potency, µM (top dose mostly 114 µM), without a hit: at the top dose activity change, negative = inhibition, actives largely listed as inhibitors; 390,000 compounds, 4.4% hits; also: % is scaled to controls: 0 for no effect and ±100 for the full control effect; nearly all actives have a fitted effect of over 50% in size
Sfp PPTase inh = qHTS Assay for Inhibitors of Bacillus subtilis Sfp phosphopantetheinyl transferase (PPTase). 4'-phosphopantetheinyl transferase ffp (Bacillus subtilis), Q9F4F7. Potency, µM, inactives show largest response in the series, negative = inhibition, most hits filed as inhibitors. 310,000 compounds, 3.5% hits. Biochemical Sfp PPTase activity, qHTS;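 also: the enzyme is Sfp with the accession as filed and its product quenches rhodamine fluorescence; 0% = enzyme reaction without inhibitor and -100% = no enzyme wells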
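Sfp 15 nM + cpd, 15 min RT; start w/ rhodamine-CoA 5 uM, BHQ-2-YbbR 12.5 uM (final); 50 mM Hepes pH 7.6, 10 mM MgCl2, 0.01% NP-40, 0.01% BSA; read 525/598 nm at 0 and 30 min.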
HP1b binding inh = HTS for Inhibitors of HP1-beta Chromodomain Interactions with Methylated Histone Tails | Potency, µM (doses to about 114 µM), for the others: at the highest dose activity change, negative = inhibition, actives largely listed as inhibitors | 390,000 compounds, 0.56% hits | AlphaScreen HP1-beta / biotin-H3K9me3 peptide binding | Chromobox protein homolog 1 (Homo sapiens), P83916 | AID 540317, 2011; also: nearly all actives have a fitted effect of over 70% in size
Target sequence (P83916 whole entry, looked up): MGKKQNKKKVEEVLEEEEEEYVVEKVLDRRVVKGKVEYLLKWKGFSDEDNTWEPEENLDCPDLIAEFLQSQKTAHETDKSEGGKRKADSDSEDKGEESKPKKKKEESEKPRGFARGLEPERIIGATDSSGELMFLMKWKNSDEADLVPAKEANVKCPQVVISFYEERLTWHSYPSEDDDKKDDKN
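HP1-beta protein (50 nM final) preincubated 30 min at room temperature with biotinylated H3(1-18)K9me3 peptide (50 nM) in PBS pH 7.4, 0.01% Tween-20, then compound added for 30 min. AlphaScreen streptavidin donor/nickel chelate acceptor beads (10 ug/mL final), 30 min dark, luminescence read.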
L3MBTL1 block = qHTS Assay for the Inhibitors of L3MBTL1. Lethal(3)malignant brain tumor-like protein 1 (Homo sapiens), Q9Y468. AlphaScreen L3MBTL1–H3K9me1 peptide binding. Potency, µM (titrated, usually from 57.1 µM), without a hit: at the top dose activity, negative = inhibition, most hits filed as inhibitors. 230,000 compounds, 0.66% hits. AID 485360, 2010; also: % is scaled to controls: 0 for no effect and ±100 for the full control effect; nearly all actives have a fitted effect of over 60% in size
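L3MBTL1 50 nM + b-AHA-H3(1-15)K9me1 75 nM, 30 min RT; compound added, 30 min RT; streptavidin donor/Ni-chelate acceptor beads 10 ug/mL each final, 30 min RT dark; AlphaScreen read.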
Active calls of the source: *; ? = inconclusive; nt = no result given; [ ] = dose if it differs, or a comment. Calls follow the shape of the dose curve; as a rule, active = well fitted curve in the direction sought with a large enough effect; inconclusive = small, poorly fitted or top-dose-only effect, or another doubt; inactive = no such curve, though single readings can be large; an effect the other way counts as inactive or inconclusive. Potency is read from the fitted curve at half-maximal effect.

SMILES	BAZ2B block	G9a inh	JMJD2A Tudor	Sfp PPTase inh	HP1b binding inh	L3MBTL1 block
CCc1cccc(NC(=S)N(CCOC)C(C)c2ccco2)c1 (stereo not given)	-2%	12%[12.7 µM]	-6%	56µM*	57%	nt
CCc1ccc(-c2cn3c(n2)SCC3)cc1	?	45µM*	-24%	9%	-1%	-23%
CC(=O)Nc1sc(N/N=C/c2ccc(N(C)C)cc2)nc1-c1ccc(C)cc1	28µM*	8.9µM*	45µM*	13%	?	-26%
O=C1CC(=O)c2c1cccc2[N+](=O)[O-]	50µM*	10µM*	nt	79µM*	nt	nt
CN(C)c1ccc(/C=C(\Cl)c2nc3ccccc3s2)cc1	45µM*	14µM*	-33%	?	7%	10µM*
CC(C)C(=O)NC(=S)N1CCc2ccccc21	-6%	?	-16%	11%	8%	-4%
O=C(CCN1C(=O)/C(=C/c2ccccc2F)SC1=S)Nc1ccccn1	?	22%	-21%	6%	0%	nt
Cc1ccc(NC(=O)CN2C(=O)C(c3ccc(F)cc3)=NC23CCCCC3)c(C)c1	7%	0%[59 µM]	7%	nt	49%	nt
O=c1c2c(-c3ccc([N+](=O)[O-])cc3)csc2nc2n1CCC2	-1%	7.9µM*	-30%	?	?	-4%
O=C1C(Cc2ccc3[nH]ccc3c2)NC(=S)N1c1ccccc1 (stereo not given)	-19%	-29%	-20%	1%	21%	0%
COc1ccc(OCCOCCN2CCc3ccccc3C2)cc1	50µM*	10µM*	2.5µM*	0%	?	nt
CS(=O)(=O)N1N=C(c2ccco2)CC1c1ccc(Cl)cc1Cl (stereo not given)	-18%	nt	-16%	40µM*	20%	4%
COC(=O)/C=C\c1cc(O)ccc1O	nt	nt	nt	50µM*	nt	nt
C=C(C)c1cc2c(s1)c1cnn(Cc3ccccc3F)c(=O)c1n2C	nt	nt	-22%	nt	nt	nt
Cc1nc2c(c(=O)n1Cc1ccccc1Cl)c1nc3ccccc3nc1n2Cc1ccco1	-4%	?	nt	2.8µM*	nt	nt
COc1cccc(CNC(=O)CSc2ccc(-c3ccccn3)nn2)c1	13µM*	-5%	?	10%	21%	nt
CC1CCN(C(=O)/C(=C\c2ccco2)NC(=O)c2ccccc2)CC1	-2%	50µM*	-4%	10%	15%	nt
O=C(CCSCc1ccccc1Cl)N1CCN(c2ccc(F)cc2)CC1	-7%	-33%[59 µM]	-30%	nt	3%	nt
CC(C)C[C@@H](CNCC(=O)[C@H](CC(C)C)NC(=O)c1[nH]cnc1C(=O)N[C@H](CN)CC(C)C)NC(=O)c1nc[nH]c1C(=O)N[C@@H](Cc1ccccc1)C(=O)O	nt	nt	?	nt	22%	nt
COc1ccc(OC)c(-n2c(SCC(=O)N3CCc4ccccc43)nc3c(c2=O)SCC3)c1	-1%	-4%[59 µM]	-23%	10%	26%	10%
CC(=O)C1=C(O)C(=O)N(c2ccc(Br)cc2)C1c1ccccc1[N+](=O)[O-] (stereo not given)	-4%	40µM*	-30%	?	-12%	5%
COc1ccc(S(=O)(=O)N2CCCC2C(=O)Nc2nnc(-c3cccnc3)s2)cc1 (stereo not given)	-8%	3.5µM*	-26%	-7%	-26%	-8%
C[C@@H](O)C1NC(=O)[C@H](CCCCN)NC(=O)c2cc([N+](=O)[O-])cc(F)c2NCCCC[C@@H](C(N)=O)NC1=O (stereo not given in full)	-27%	?	-24%	-1%	18%	11%
COc1cccc(Cn2c(=O)c(-c3cn(C)c4ccccc34)nc3cnc(N4CCNCC4)nc32)c1	nt	8%[0.501 µM]	nt	?	nt	nt
Cc1ccc(CCNC(=O)c2cc3sccc3n2Cc2ccc(C)cc2)cc1	-14%	6%[59 µM]	-27%	nt	14%	nt
SMILES	BAZ2B block	G9a inh	JMJD2A Tudor	Sfp PPTase inh	HP1b binding inh	L3MBTL1 block
O=C(N/N=C(\c1ccccc1)c1cccnc1)c1cccc(F)c1	56µM*	8%	45µM*	10%	18%	nt
CCCCCCCCCCCCCCC[C@@H](O)[C@H](CO)NC(=O)CCCCCCC	nt	30%[59 µM]	nt	29%	nt	nt
CCOC(=O)CSc1nc2sc(C(=O)O)c(C)c2c(=O)[nH]1	3%	79µM*	-6%	13%	33%	3%
COc1cc2ccccc2cc1C(=O)Nc1cccc(-c2nc3cc(C)ccc3o2)c1C	2%	-27%[59 µM]	-11%	nt	33%	nt
Cc1cc(C)cc(C(=O)n2nc(C)c(S(=O)(=O)N3CCOCC3)c2C)c1	-2%	?	-3%	nt	49%[57 µM]	nt
CCCCC1(Br)C(=O)N(c2ccccc2)N(c2ccccc2)C1=O	?	?	18µM*	nt	?	-4%
C=CCN(CC=C)C(=O)COn1nnc2ccc(S(=O)(=O)N3CCOCC3)cc21	-3%	-2%[59 µM]	?	nt	36%	8%
CCCN(CCC)S(=O)(=O)c1cccc(-c2csc(C)n2)c1	43%	277%	76%	-1%	70%	56%
NC1(C(=O)O)C[C@@H](C(=O)O)[C@H](C(=O)O)C1	nt	22%[59 µM]	nt	?	nt	nt
O=C(Nc1nnc(-c2ccc(F)cc2)o1)c1cccc([N+](=O)[O-])c1	?	-37%	0%	14%	15%[57 µM]	28%
Cc1ccccc1NC(=O)N1CCN(C/C=C/c2ccccc2)CC1	-18%	10%	-8%	12%	48%	-2%[11.4 µM]
S=c1nc(C2CC2)n(-c2ccccc2)[nH]1	-12%	?	2.5µM*	?	23%	nt
COc1ccc(Cl)cc1NC(=O)CSC1=Nc2ccccc2C2=NC(CC(=O)NCc3ccc4c(c3)OCO4)C(=O)N12 (stereo not given)	?	-46%[59 µM]	-16%	nt	13%	nt
COc1cccc2c1C(=O)C=C(C)C2=O	-7%	-8%[59 µM]	-9%	-4%	15%	-6%
